Assay results from PubChem BioAssay AID1159580 (chemical genetic matrix, 2015).
Several values for one entry are separate records, joined by “and”; a condition that tells them apart may be missing. Equal values may be shown once. Hit rate of the full screen: of about 5,500 compounds, about 2,000 (36%) were called active. Inconclusive results (about 18%) are left out. Cut-off read from the data, not from the text of the source: active = normalized growth mostly below about 0.91 (no sharp cut-off); inconclusive = no clear call, values can overlap the other calls; inactive = mostly above about 0.92. Some of the results follow.

Experiment: chemical genetic growth profiling, strain panel (AID 1159580);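 note: tested at 20 µM; growth read once vehicle control cultures reached saturation at 30 °C; 1 = growth at the plate median or of vehicle wells; lower values mean less growth of the strain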
Settings: S. cerevisiae deletion strains, growth OD

Measured: normalized growth

CN(C)CCCN1c2ccccc2CCc2ccccc21
inactive: locus YAL013W, strain DEP1, stronger effect = lower value 1.01 and 0.974 | locus YAL021C, strain ccr4, stronger effect = lower value 0.965 | locus YAL026C, strain drs2, stronger effect = lower value 1 | locus YAL030W, strain snc1, stronger effect = lower value 1 | locus YAL040C, strain CLN3, stronger effect = lower value 1.05 | locus YBL061C, strain skt5, stronger effect = lower value 1 | locus YBR009C, strain hhf1, stronger effect = lower value 0.995 | locus YBR021W, strain FUR4, stronger effect = lower value 0.997 | locus YBR023C, strain chs3, stronger effect = lower value 1 | locus YBR171W, strain sec66, stronger effect = lower value 1.01 | locus YBR229C, strain ROT2, stronger effect = lower value 1 | locus YBR231C, strain swc5, stronger effect = lower value 1 | locus YBR279W, strain paf1, stronger effect = lower value 1 | locus YCL011C, strain gbp2, stronger effect = lower value 1.01 | locus YCL016C, strain dcc1, stronger effect = lower value 0.994 | locus YCL029C, strain bik1, stronger effect = lower value 1 | locus YCL061C, strain MRC1 (second series), stronger effect = lower value 1 | locus YCL061C, strain MRC1, stronger effect = lower value 0.997 | locus YCL069W, strain vba3, stronger effect = lower value 1 | locus YCR088W, strain abp1, stronger effect = lower value 1.01 | locus YDL005C, strain med2, stronger effect = lower value 1.01 | locus YDL035C, strain GPR1, stronger effect = lower value 1.03 | locus YDL040C, strain nat1, stronger effect = lower value 1 | locus YDL074C, strain BRE1, stronger effect = lower value 1.02 | locus YDL101C, strain DUN1, stronger effect = lower value 1.03 | locus YDL134C, strain PPH21, stronger effect = lower value 1.03 | locus YDL185W, strain tfp1, stronger effect = lower value 0.993 | locus YDL192W, strain arf1, stronger effect = lower value 0.992 | locus YDR001C, strain nth1, stronger effect = lower value 1.01 | locus YDR069C, strain doa4, stronger effect = lower value 0.994 | locus YDR101C, strain arx1, stronger effect = lower value 0.998 | locus YDR137W, strain rgp1, stronger effect = lower value 1.1 | locus YDR150W, strain NUM1, stronger effect = lower value 1.01 | locus YDR159W, strain sac3, stronger effect = lower value 1 | locus YDR162C, strain NBP2, stronger effect = lower value 1.01 | locus YDR195W, strain ref2 1.02 | locus YDR297W, strain sur2, stronger effect = lower value 0.996 | locus YDR318W, strain mcm21, stronger effect = lower value 0.994 | locus YDR334W, strain swr1, stronger effect = lower value 1.01 | locus YDR335W, strain msn5, stronger effect = lower value 1.01 | locus YDR363W, strain ESC2, stronger effect = lower value 0.964 | locus YDR388W, stronger effect = lower value 0.995 | locus YDR392W, strain spt3, stronger effect = lower value 1.01 | locus YDR502C, strain sam2, stronger effect = lower value 0.993 | locus YEL003W, strain gim4, stronger effect = lower value 1 | locus YEL037C, strain rad23, stronger effect = lower value 1 | locus YEL061C, strain CIN8 (second series), stronger effect = lower value 1.03 | locus YEL061C, strain CIN8, stronger effect = lower value 1.01 | locus YER002W, strain NOP16, stronger effect = lower value 1.01 | locus YER015W, strain faa2, stronger effect = lower value 0.993 | locus YER016W, strain bim1, stronger effect = lower value 1.01 | locus YER110C, stronger effect = lower value 0.988 | locus YER111C, strain swi4, stronger effect = lower value 0.99 | locus YER155C, strain BEM2 (second series), stronger effect = lower value 0.975 | locus YER155C, strain BEM2, stronger effect = lower value 1 | locus YER167W, strain BCK2, stronger effect = lower value 1.01 | locus YFR010W, strain ubp6, stronger effect = lower value 1.01 | locus YGL078C, strain dbp3, stronger effect = lower value 0.972 | locus YGL086W, strain mad1, stronger effect = lower value 1.01 | locus YGL167C, strain pmr1, stronger effect = lower value 1.01 | locus YGL173C, strain kem1, stronger effect = lower value 0.991 | locus YGL227W, strain vid30, stronger effect = lower value 1 | locus YGL240W, strain doc1, stronger effect = lower value 1 | locus YGL248W, strain PDE1, stronger effect = lower value 1.01 | locus YGL253W, strain hxk2, stronger effect = lower value 1.02 | locus YGR078C, strain PAC10, stronger effect = lower value 1 and 0.981 | locus YGR135W, strain pre9, stronger effect = lower value 0.958 | locus YGR229C, strain SMI1, stronger effect = lower value 1 and 0.978 | locus YGR252W, strain gcn5, stronger effect = lower value 0.942 | locus YHR013C, strain ard1, stronger effect = lower value 0.947 | locus YHR027C, strain rpn1, stronger effect = lower value 1.01 | locus YHR030C, strain SLT2, stronger effect = lower value 1 and 0.993 | locus YHR079C, strain IRE1 (second series), stronger effect = lower value 0.989 | locus YHR079C, strain IRE1, stronger effect = lower value 1.01 | locus YHR094C, strain hxt1, stronger effect = lower value 0.978 | locus YHR129C, strain ARP1, stronger effect = lower value 1.01 | locus YHR142W, strain chs7, stronger effect = lower value 1.02 | locus YHR200W, strain rpn10, stronger effect = lower value 1 | locus YIL066C, strain RNR3, stronger effect = lower value 1.01 | locus YIL073C, strain SPO22, stronger effect = lower value 1 | locus YIL125W, strain kgd1, stronger effect = lower value 0.995 | locus YIR030C, strain dcg1, stronger effect = lower value 0.984 | locus YJL092W, strain hpr5, stronger effect = lower value 1.01 | locus YJL095W, strain BCK1 (second series), stronger effect = lower value 0.996 | locus YJL095W, strain BCK1, stronger effect = lower value 0.997 and 0.998 | locus YJL115W, strain asf1, stronger effect = lower value 1.01 | locus YJL129C, strain trk1, stronger effect = lower value 0.995 | locus YJL134W, strain LCB3, stronger effect = lower value 1.01 | locus YJL154C, strain vps35, stronger effect = lower value 1.02 | locus YJL164C, strain tpk1, stronger effect = lower value 1 | locus YJL166W, strain qcr8, stronger effect = lower value 1.02 | locus YJL168C, strain set2, stronger effect = lower value 0.984 | locus YJL187C, strain SWE1 (second series), stronger effect = lower value 1.01 | locus YJR043C, strain POL32, stronger effect = lower value 1.03 | locus YJR066W, strain TOR1, stronger effect = lower value 0.923
